# Experimental data published in PubChem BioAssay.
# Results filed as inconclusive are left out. Activity calls are given as the source filed them. Unless noted, the limit is not given here; nearly all actives have AC50 up to about 30 µM.
# What was measured:
# [1] = viability loss in pontine glioma line – cell-based, JHH-DIPG-1, MIPE4.0, CellTiter-Glo, qHTS, dose response (AID 1347062; cut-off not given, nearly all actives have AC50 up to about 27 µM;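 as to AC50: cells exposed to compound for two days before readout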); details: JHH-DIPG-1 viability, CellTiter-Glo ATP luminescence
# [2] = growth inhibition of DIPG cells – cell-based, MIPE4.0 library, CellTiter-Glo luminescence, qHTS (AID 1347066); details: SU-DIPG-VI viability, CellTiter-Glo ATP luminescence;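 also: cells exposed to compound for 48 hours before readout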
# [3] = JHH-DIPG-1 glioma cell viability, MIPE5.0 library, CellTiter-Glo luminescence, qHTS (AID 1347067; cut-off not given, nearly all actives have AC50 up to about 26 µM;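 also: cells exposed to compound for 48 hours before readout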); details: JHH-DIPG-1 glioma viability, CellTiter-Glo ATP luminescence
# [4] = viability loss in pontine glioma line – cell-based, SU-DIPG-IV, MIPE4.0, CellTiter-Glo, qHTS, dose response (AID 1347063); details: CellTiter-Glo ATP luminescence;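 also: compound exposure lasted 48 hours before the viability readout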
# [5] = viability loss in pontine glioma line – cell-based, SU-DIPG-XXV, MIPE5.0, CellTiter-Glo, qHTS, dose response (AID 1347065; cut-off not given, nearly all actives have AC50 up to about 26 µM;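 also: cells exposed to compound for 48 hours before ATP readout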); details: CellTiter-Glo ATP luminescence
# [6] = growth inhibition of DIPG cells – cell-based, MIPE5.0 library, qHTS (AID 1347068; cut-off not given, nearly all actives have IC50 up to about 30 µM); details: SU-DIPG-XXV viability
# [7] = viability loss with induced miR-34 in A549 – imaging, A549 dox-inducible miR-34, nuclei and caspase counts, primary screen (AID 1347080;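 active = compounds whose cell count with miR-34 switched on is under 0.7 times the count with it off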); details: A549 miR-34 inducible, Hoechst nuclei count, 48 h
# [8] = MELAS cybrid and Rieske KO viability enhancers – cell-based, MELAS cybrids, Rieske KO mouse fibroblasts, CellTiter-Glo, primary screen (AID 1508586;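 active = mean z-score across replicates of 1.96 or higher in either the MELAS or the Rieske mutant cell line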;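 also: z relative to plate mean and SD of compound and empty wells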); details: low glucose
# [9] = viability loss in pontine glioma line – cell-based, SU-DIPG-XIII, MIPE5.0, CellTiter-Glo, qHTS, dose response (AID 1347064; cut-off not given, nearly all actives have AC50 up to about 23 µM;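 as to AC50: cells exposed to compound for 48 hours before the viability read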); details: CellTiter-Glo ATP luminescence
# [10] = growth inhibition, single agent or in combination, cell-based, chromothripsis tumors, cisplatin or BGB combos (AID 1671449; in the data active = inhibition above about 80%;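 also: cells exposed for 96 hours; 0% = vehicle DMSO and 100% = killing by high DMSO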); details: LFS_MB_P medulloblastoma cells
# [11] = growth inhibition, single agent and combos, cell-based, chromothripsis tumors, cisplatin or BGB combos (AID 1671450; in the data active = inhibition above about 80%;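 also: cells exposed to compound for four days; 0% = vehicle DMSO and 100% = cell killing by high DMSO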); details: HDN33 neuroblastoma cells, stronger effect = higher value
# [12] = growth inhibition, single agents and combos, ICB984, cell-based, cisplatin or BGB combos, synergistic combos for chromothripsis tumors (AID 1671451; call rule not given here;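 also: cells exposed for 96 hours before readout; 0% = vehicle DMSO and 100% = killing by high DMSO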); details: ICB984 medulloblastoma cells, drug combinations, stronger effect = higher value
# [13] = growth inhibition, single agents and combos, HTB85, cell-based, BGB or cisplatin IC20 combos, synergistic combos for chromothripsis tumors (AID 1671453; in the data active = inhibition above about 80%;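 also: cells exposed for 96 hours before readout; 0% = vehicle DMSO and 100% = high DMSO killing control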); details: HTB85 osteosarcoma cells, drug combinations, stronger effect = higher value
# [14] = growth inhibition, MDA-MB-436, cell-based, BGB or cisplatin combos, synergistic combos for chromothripsis tumors (AID 1671458; call rule not given here;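 also: cells exposed for 96 hours; 0% = vehicle DMSO and 100% = killing by high DMSO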); details: MDA-MB-436 breast carcinoma growth inhibition, drug combinations, stronger effect = higher value
# [15] = BT084 cell growth, single and combined drugs, ICGC_MB145, cisplatin and BGB IC40 combos (AID 1671461; in the data active = inhibition above about 80%;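 also: cells exposed to drugs for 96 hours; 0% = vehicle DMSO and 100% = high DMSO full killing control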); details: BT084 medulloblastoma cells, drug combinations, stronger effect = higher value
# [16] = RCMB18 cell growth, single agent and combined, cisplatin and BGB IC40 combos (AID 1671462; in the data active = inhibition above about 80%;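 also: cells exposed to compound for four days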); details: RCMB18 medulloblastoma cells, stronger effect = higher value
# [17] = CRL1545 cell growth, single agent and combined, cisplatin and BGB IC20 combos (AID 1671464; in the data active = inhibition above about 80%;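 also: cells exposed to compound for 96 hours before readout; 0% = vehicle DMSO and 100% = high DMSO killing control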); details: CRL1545 osteosarcoma cells, stronger effect = higher value
# [18] = measured here: with BGB IC20 combination, at 0.5 µM
# [19] = measured here: with cisplatin IC20 combination, at 0.5 µM
smiles,measurement,setting,value
COc1cc2c(cc1Cc1cccc(Cl)c1F)c(=O)c(C(=O)O)cn2[C@H](CO)C(C)C,outcome,[1],inactive
same,AC50,[2],20.9 µM (active)
same,AC50,[3],26.3 µM (active)
O=c1[nH]nc(OCCCc2ccc(Cl)cc2)c(NCc2cccnc2)c1Br,AC50,[1],23.5 µM (active)
same,AC50,[4],18.7 µM (active)
same,AC50,[2],18.7 µM (active)
CC(=O)N(C)C1(c2ccccc2)CCN(CCC[C@]2(c3ccc(Cl)c(Cl)c3)CCCN(C(=O)c3ccccc3)C2)CC1,AC50,[1],29.6 µM (active)
same,AC50,[4],26.4 µM (active)
same,AC50,[2],33.2 µM (active)
COc1cc(Cl)cn2c(-c3cccc(NC4CNC4)n3)cnc12,outcome,[1],inactive
same,outcome,[2],inactive
CC(C)N(CC[C@H](c1ccccc1)c1cc(CO)ccc1O)C(C)C,outcome,[1],inactive
same,outcome,[4],inactive
same,outcome,[2],inactive
CC(C)(C)[C@H](NC(=O)c1ccc(N)c(Cl)c1)C(=O)N1CCC[C@H]1C(=O)N[C@H](C#N)CC(=O)O,outcome,[1],inactive
same,outcome,[4],inactive
same,outcome,[2],inactive
CC(C)(C)c1nc(-c2cccc(NS(=O)(=O)c3c(F)cccc3F)c2F)c(-c2ccnc(N)n2)s1,outcome,[1],inactive
same,outcome,[5],inactive
same,outcome,[3],inactive
same,outcome,[6],inactive
same,fold change,"[7]; stronger effect = lower value, cell number ratio, induced over uninduced",1 (inactive)
same,fold change,[7]; measured here: relative caspase fold change +Dox/-Dox,0.762
same,cell count,"[7]; measured here: total cells with miR-34 induction, stronger effect = lower value",8520
same,cell count,[7]; measured here: total cells without miR-34 induction,8520
same,z-score,"[8]; MELAS cybrid survival, CellTiter-Glo 48 h, stronger effect = higher value",-0.255 (inactive)
same,z-score,"[8]; Rieske KO mouse fibroblast survival, CellTiter-Glo 72 h",0.678
CCCCOCCOc1nc(-c2ccc(C(=O)O)c(F)c2)sc1C,outcome,[1],inactive
same,outcome,[9],inactive
same,outcome,[3],inactive
same,outcome,[6],inactive
CC/C=C\C[C@H]1C(=O)CC[C@@H]1CC(=O)OC,outcome,[1],inactive
same,outcome,[4],inactive
same,outcome,[2],inactive
COc1ccc2c(Oc3ccc(NC(=O)c4c(C)n(CC(C)(C)O)n(-c5ccccc5)c4=O)cc3F)ccnc2c1,outcome,[1],inactive
same,outcome,[9],inactive
same,AC50,[5],20.9 µM (active)
same,outcome,[2],inactive
same,AC50,[3],20.9 µM (active)
same,outcome,[6],inactive
C=CC(=O)Nc1cc(NC(=O)c2ccc(C)c(NC(=O)c3ccno3)c2)cc(C(F)(F)F)c1,AC50,[1],16.6 µM (active)
same,AC50,[4],18.7 µM (active)
same,AC50,[2],16.6 µM (active)
COc1ccc(C(=O)CC2(O)C(=O)Nc3c(Cl)ccc(Cl)c32)cc1 (centres undefined),AC50,[1],6.62 µM (active)
same,AC50,[9],11.8 µM (active)
same,AC50,[5],4.17 µM (active)
same,outcome,[2],inactive
same,AC50,[3],2.63 µM (active)
same,inhibition,"[10]; at 0.5 µM, stronger effect = higher value",-20.8% (inactive)
same,inhibition,"[10]; measured here: combination with BGB IC20, at 0.005 µM",-14.2%
same,inhibition,"[10]; measured here: combination with BGB IC40, at 0.005 µM",-20.5%
same,inhibition,"[10]; measured here: combination with BGB IC40, at 0.05 µM",-14.8%
same,inhibition,"[10]; measured here: combination with cisplatin, at 0.5 µM, stronger effect = higher value",-51.4%
same,inhibition,"[10]; measured here: combination with cisplatin, at 5 µM, stronger effect = higher value",10.7%
same,inhibition,"[11]; BGB combo, at 5 µM",63.6%
same,inhibition,[11]; at 0.5 µM,28.4% (inactive)
same,inhibition,"[11]; cisplatin combo, at 5 µM",59.7%
same,inhibition,[11]; [18],21.3%
same,inhibition,[11]; [19],16%
same,inhibition,"[11]; single agent, at 5 µM",93.1%
same,inhibition,"[12]; BGB IC20 combo, at 0.005 µM",-4.85%
same,inhibition,"[12]; BGB IC40 combo, at 0.005 µM",-25.9%
same,inhibition,"[12]; BGB IC40 combo, at 0.05 µM",11.3%
same,inhibition,[12]; at 0.5 µM,-24.6% (inactive)
same,inhibition,"[12]; cisplatin combo, at 0.05 µM",8.85%
same,inhibition,"[12]; cisplatin combo, at 0.5 µM",-32.2%
same,inhibition,"[12]; cisplatin combo, at 5 µM",-25.3%
same,inhibition,"[12]; measured here: 5 uM single agent, at 5 µM",-28.8%
same,inhibition,[13]; at 0.5 µM,33.2% (inactive)
same,inhibition,"[13]; measured here: with BGB IC20, at 0.5 µM",33.1%
same,inhibition,"[13]; measured here: with BGB IC20, at 5 µM",64.4%
same,inhibition,"[13]; measured here: with cisplatin IC20, at 0.5 µM",11.7%
same,inhibition,"[13]; measured here: with cisplatin IC20, at 5 µM",63.8%
same,inhibition,"[13]; single agent, at 5 µM",88.4%
same,inhibition,[14]; at 0.5 µM,2.68% (inactive)
same,inhibition,"[14]; measured here: BGB combination, at 0.5 µM",-5.4%
same,inhibition,"[14]; measured here: BGB combination, at 5 µM",40.2%
same,inhibition,"[14]; measured here: cisplatin combination, at 0.5 µM",-2.19%
same,inhibition,"[14]; measured here: cisplatin combination, at 5 µM",64.3%
same,inhibition,[15]; at 0.5 µM,-18.2% (inactive)
same,inhibition,"[15]; cisplatin combination, at 0.5 µM",1.77%
same,inhibition,"[15]; cisplatin combination, at 5 µM",10.6%
same,inhibition,"[15]; measured here: BGB IC40 combination 0.05 uM, at 0.05 µM",2.03%
same,inhibition,"[15]; single agent, at 5 µM",40.8%
same,inhibition,[16]; at 0.5 µM,-4.73% (inactive)
same,inhibition,"[16]; cisplatin combo, at 5 µM",26.4%
same,inhibition,"[16]; measured here: BGB IC40 combination, at 0.05 µM",-41.1%
same,inhibition,"[16]; measured here: combination with cisplatin, at 0.5 µM",6.7%
same,inhibition,"[16]; single agent, at 5 µM",24.9%
same,inhibition,[17]; at 0.5 µM,0.14% (inactive)
same,inhibition,[17]; [18],16.2%
same,inhibition,[17]; [19],-10.3%
same,inhibition,"[17]; single agent, at 0.05 µM",-6.9%
same,inhibition,"[17]; single agent, at 5 µM",77.7%
